In PubChem BioAssay one finds composite z-score and z-score data, which are given here for 17 molecules.

The source made the active and inactive calls. Unless noted, how the calls were made is not given here.

The subject of experiment [1] is XIP peptide (Xip251-270) binding. In words: XIP fragment 251-270 binding compounds – biochemical, small-molecule microarray, fluorescence 635/667 nm, 0.1 µg/mL protein, primary screen (AID 1182). Conditions: fluorescent protein binding, 635 nm, higher = more signal, called active from +8 up or from −8 down.
Another experiment deals with XIP peptide (Xip251-270). The experiment in a line: compounds binding XIP fragment 251-270 – biochemical, small-molecule microarray, fluorescence 635/667 nm, 0.5 µg/mL protein, primary screen (AID 1183). Conditions: fluorescence 635 nm, higher = more signal.
The nature of experiment [2]: blood-stage malaria parasite viability loss – strain 3D7, DAPI fluorescence, 100 nL, primary screen (AID 1184).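 Further: parasites grown inside human red blood cells in medium with human serum.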 Conditions: P. falciparum 3D7 growth, 3 d, higher = more signal.
Experiment [3] deals with Homeobox protein Hox-A13 (Mus musculus) (UniProt Q62424). The experiment in a line: disruptors of Hoxa13 oligonucleotide interaction – biochemical, fluorescence polarization, labeled oligonucleotide, primary screen (AID 1185). Conditions: Hoxa13:DNA binding, 15 min, higher = more signal, called active from +8 up or from −8 down.
Chain of Homeobox protein Hox-A13 (Mus musculus) (Q62424 whole entry, looked up): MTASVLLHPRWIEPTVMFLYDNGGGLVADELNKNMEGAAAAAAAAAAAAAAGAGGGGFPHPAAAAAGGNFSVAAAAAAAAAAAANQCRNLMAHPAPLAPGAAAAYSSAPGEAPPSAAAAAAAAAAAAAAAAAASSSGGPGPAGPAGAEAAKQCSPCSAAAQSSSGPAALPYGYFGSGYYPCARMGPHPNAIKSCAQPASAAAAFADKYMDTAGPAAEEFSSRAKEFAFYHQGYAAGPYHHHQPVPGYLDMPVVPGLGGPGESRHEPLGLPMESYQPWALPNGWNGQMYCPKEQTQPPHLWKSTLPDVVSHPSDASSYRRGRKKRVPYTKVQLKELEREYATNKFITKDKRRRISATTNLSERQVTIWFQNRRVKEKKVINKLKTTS
A short description of experiment [4]: blockers of DNA damage checkpoint Chk1 activation – imaging, HeLa, hydroxyurea, phospho-Chk1 antibody, percent positive cells, primary screen (AID 1186). As to conditions: hydroxyurea-induced phospho-Chk1 immunofluorescence imaging, higher = more signal.
Experiment [5] is described as follows: blockers of DNA damage checkpoint Chk1 activation – imaging, HeLa, hydroxyurea, phospho-Chk1 nuclear intensity, primary screen (AID 1187). As to conditions: hydroxyurea-induced phospho-Chk1 immunofluorescence imaging, higher = more signal.

Take `CN1C(=O)[C@]2(Cc3ccccc3)N=C(c3ccc(OCCCO)cc3)O[C@@H]2c2ccccc21`: the composite z-score in experiment [1] was 0.97 (inactive); in the experiment on XIP peptide (Xip251-270) it was 0.818. In addition, the z-score in experiment [2] is -2.3; in experiment [3] it was -4.54 (inactive); in experiment [4] it was -0.276 (inactive); in experiment [5] it was 0.0593 (inactive).

As for `CC(C)OC(=O)C=C1C[C@@H](c2ccccc2C(F)(F)F)O[C@@H](c2ccccc2C(F)(F)F)O1`, the composite z-score in experiment [1] is -0.245 (inactive); with XIP peptide (Xip251-270), -0.277. For the same molecule, the z-score is -1.82 in experiment [2], 0.189 (inactive) in experiment [3], -0.319 (inactive) in experiment [4] and -0.595 (inactive) in experiment [5].

Consider `NC(=O)[C@@H]1[C@H]2C(=O)O[C@H](c3ccccc3)[C@H](c3ccccc3)N2[C@H](c2ccc(O)cc2)[C@@]12C(=O)Nc1ccc(C#CC3(O)CCCCCC3)cc12`, for which the composite z-score in experiment [1] is 0.734 (inactive); in the experiment on XIP peptide (Xip251-270), 0.458. The z-score in experiment [2] is 0.907; in experiment [3], -3.37 (inactive); in experiment [4] it was -0.0527 (inactive); in experiment [5], 0.0812 (inactive).

Take `CCOc1cc(C(O)C2C=CC3C(=O)N(c4ccccc4)C(=O)C3N2Nc2ccccc2)ccc1O` (configuration not stated): the composite z-score is 0.497 (inactive) in experiment [1] and 0.221 in the experiment on XIP peptide (Xip251-270). Further, the z-score is -0.033 in experiment [2], -4.03 (inactive) in experiment [3], -0.516 (inactive) in experiment [4] and -0.835 (inactive) in experiment [5].

For the molecule `CC(C)(C)C(=O)N[C@@H](c1ccc(Cl)cc1)[C@]1(C)C[C@H]1C1CCCCC1`, the composite z-score is 0.398 (inactive) in experiment [1] and 0.837 with XIP peptide (Xip251-270). The z-score in experiment [2] is -0.827; in experiment [3], 2.32 (inactive); in experiment [4], -1.19 (inactive); in experiment [5], -0.627 (inactive).

Turning to `[N-]=[N+]=NCc1ccccc1[C@@H]1OC(c2ccc(OCCCO)cc2)=N[C@]1(CCS(=O)(=O)c1ccccc1)C(=O)NCc1ccccc1`, the figures for the composite z-score (in experiment [1]; with XIP peptide (Xip251-270)) were 0.212 (inactive) and 0.838, respectively. Further, the z-score in experiment [2] was -2.5; in experiment [3], -0.438 (inactive); in experiment [4], 0.21 (inactive); in experiment [5], -0.126 (inactive).

Regarding `CC1CC/C=C\[C@H]2OC34C=CCN(Cn5nnc6ccccc65)C(=O)[C@H]3N(C(CO)C(C)C)C(=O)[C@@H]4C2C(=O)O1` (some centres not stated), the composite z-score in experiment [1] was 0.575 (inactive); with XIP peptide (Xip251-270) it was 0.212. Besides, the z-score in experiment [2] was -0.918; in experiment [3], -5.58 (inactive); in experiment [4], 0.822 (inactive); in experiment [5], 0.71 (inactive).

Consider `COCCOC(=O)N1C(=O)[C@@]2(c3cc(C#Cc4ccc(OC)cc4)ccc31)[C@H](c1ccccc1OCCO)N1[C@H](c3ccccc3)[C@H](c3ccccc3)OC(=O)[C@H]1[C@@H]2C(=O)N1CCN(c2ncccn2)CC1`, for which the composite z-score in experiment [1] is -0.349 (inactive); in the experiment on XIP peptide (Xip251-270) it was 0.59. For the same molecule, the z-score in experiment [2] is -1.86; in experiment [3], 0.484 (inactive); in experiment [4], 0.0768 (inactive); in experiment [5], 0.273 (inactive).

Regarding `O=C1O[C@@H](c2ccccc2)[C@@H](c2ccccc2)N2[C@@H](c3ccc(OCCO)cc3)[C@]3(C(=O)Nc4ccccc43)[C@@H](C(=O)NC[C@H](O)c3ccccc3)[C@H]12`, the composite z-score in experiment [1] is 1.29 (inactive); with XIP peptide (Xip251-270) it was 0.345. Moreover, the z-score in experiment [2] was 0.0884; in experiment [3] it was -5.41 (inactive); in experiment [4], 0.167 (inactive); in experiment [5] it was 0.696 (inactive).

Consider `COCCOC(=O)N1C(=O)[C@@]2(c3cc(C#CCCO)ccc31)[C@H](c1ccc(OCCO)cc1)N1[C@H](c3ccccc3)[C@H](c3ccccc3)OC(=O)[C@H]1[C@@H]2C(=O)N1CCN(c2ncccn2)CC1`, for which the composite z-score in experiment [1] is -0.112 (inactive); with XIP peptide (Xip251-270), 0.676. Further, the z-score in experiment [2] is -1.98; in experiment [3], 0.671 (inactive); in experiment [4], 0.159 (inactive); in experiment [5], -0.0774 (inactive).

For the molecule `CCCC=C(CCC)[C@@H](NC(=O)Oc1ccc(F)cc1)c1ccc(C(=O)OC)cc1`, the results for the composite z-score (in experiment [1]; with XIP peptide (Xip251-270)) were 0.814 (inactive) and 0.302, respectively. The z-score in experiment [2] was -0.476; in experiment [3], -0.734 (inactive); in experiment [4], 0.239 (inactive); in experiment [5], 0.34 (inactive).

In the case of `CN(C)C(=O)[C@@]1(Cc2ccccc2CN=[N+]=[N-])N=C(c2ccc(OCCCO)cc2)O[C@H]1c1ccccc1`, the composite z-score was 1.79 (inactive) in experiment [1] and 0.817 in the experiment on XIP peptide (Xip251-270). The z-score was -2.27 in experiment [2], -5.09 (inactive) in experiment [3], -0.631 (inactive) in experiment [4] and -0.679 (inactive) in experiment [5].

Turning to `COc1cc2c(cc1O)C(C1CC1)N(Cc1cc3c(cc1Br)OCO3)CC2` (configuration not stated), the composite z-score was 0.411 (inactive) in experiment [1] and 0.479 in the experiment on XIP peptide (Xip251-270). Further, the z-score in experiment [2] was -2.44; in experiment [3] it was -5.54 (inactive); in experiment [4], -0.174 (inactive); in experiment [5] it was 0.285 (inactive).

On to `O=C1c2ccccc2[C@@]2(Cc3ccccc3N(CC(F)(F)F)C2=O)[C@H](c2ccc(CO)cc2)N1Cc1ccccc1Cl`, for which the composite z-score in experiment [1] is 0.0764 (inactive); with XIP peptide (Xip251-270), 0.182. In addition, the z-score in experiment [2] was -0.699; in experiment [3] it was 0.0876 (inactive); in experiment [4] it was -0.19 (inactive); in experiment [5], -0.245 (inactive).

Take `CCN(CC)c1ccc(N2CC=CC34O[C@@H]5/C=C\CCCOC(=O)C5[C@H]3C(=O)N(CCO)[C@@H]4C2=O)cc1` (some centres not stated): the composite z-score in experiment [1] is 0.482 (inactive); with XIP peptide (Xip251-270), 0.643. Besides, the z-score in experiment [2] was -1.52; in experiment [3] it was -5.79 (inactive); in experiment [4], 0.225 (inactive); in experiment [5], 0.161 (inactive).

For `Cc1ccc(S[C@]2(C(=O)NC3CC3)CC(=O)N(C3Cc4ccccc4C3)[C@@H]2c2ccc(CO)cc2)cc1`, the composite z-score is 0.136 (inactive) in experiment [1] and 0.876 in the experiment with XIP peptide (Xip251-270). The z-score in experiment [2] was -0.275; in experiment [3], -2.74 (inactive); in experiment [4] it was -0.671 (inactive); in experiment [5], -0.716 (inactive).

Take `COC(=O)[C@@]1(Cc2ccc(F)cc2)[C@H]2c3cc(C(=O)N(C)C)n(CC4CC4)c3C[C@H]2CN1C(=O)c1ccccc1`: the composite z-score was 0.308 (inactive) in experiment [1] and 0.524 in the experiment with XIP peptide (Xip251-270). Also, the z-score in experiment [2] is -1.33; in experiment [3], -2.84 (inactive); in experiment [4] it was -1.45 (inactive); in experiment [5], -1.76 (inactive).
